LEDGF integ inh: blockers of LEDGF/p75-dependent integrase strand transfer – biochemical, TR-FRET, high throughput, primary screen; inhibition, % at 3.7 µM; TR-FRET IN-LEDGF/p75 DNA integration, Eu/Cy5; HIV-1 integrase (with human LEDGF/p75); hit rate 0.64% among 370,000; AID 743269, 2014;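 active = inhibition above the screen-wide mean plus 3 SD, cut at about 13% in these data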;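 also: signal is the Cy5 over europium emission ratio at 671 and 618 nm; 0% = plate median of compound wells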
DNMT1 block: human DNMT1 methyltransferase inhibitors, primary screen, biochemical, molecular beacon, fluorescence, HinP1I cleavage, uHTS. DNA (cytosine-5)-methyltransferase 1 (Homo sapiens), P26358. inhibition (reported as % activation of signal), % at 10 µM. hit rate 0.83% among 360,000. AID 588458, 2011; in the data active = inhibition above about 50%
UHRF1 binding: UHRF1 methylated DNA binding inhibitors, primary screen, counter-screen for MBD2 inhibitor project, biochemical, TR-FRET, human UHRF1, single concentration | E3 ubiquitin-protein ligase UHRF1 (Homo sapiens), Q96T88 | UHRF1 binding to methylated oligo | inhibition, % at 4.4 µM | hit rate 0.75% among 370,000 | AID 687016, 2013; in the data active = inhibition above about 21%;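 also: UHRF1 SRA domain binding a hemimethylated CpG hairpin DNA probe; 0% = median of test compound wells and 100% = reference inhibitor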
PG9 Ab binder: binders of HIV-1 gp120 antibody PG9, primary screen, biochemical, TR-FRET; HIV-1 gp120 / PG9 antibody interaction; TR-FRET gp120-PG9 antibody binding; inhibition, % at 6.7 µM; hit rate 0.43% among 360,000; in the data active = inhibition above about 8.5%
MBD2 inh: inhibitors of MBD2 binding to methylated DNA, primary screen, biochemical, TR-FRET, DNA-binding domain, human; Methyl-CpG-binding domain protein 2 (Homo sapiens), Q9UBB5; MBD2 binding to methylated oligonucleotide; inhibition, % at 4.4 µM; hit rate 0.31% among 370,000; AID 686964, 2013; in the data active = inhibition above about 13%
rCAG binder: binders of r(CAG) RNA repeats, primary screen, biochemical, fluorescence; inhibition, % at 3 µM; r(CAG) RNA repeat, TO-PRO-1 dye displacement fluorescence; hit rate 1.3% among 370,000;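 active = inhibition above the plate cutoff, the mean of all test compounds on that plate plus 3 SD, cut at about 35% in these data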;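 also: 0% = DMSO alone and 100% = 100 µM mitoxantrone as full dye displacement; higher means more dye released from RNA so lower well fluorescence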
UHRF1 ctr MBD2: UHRF1 methylated DNA binding inhibitors, counter-screen for MBD2 inhibitor project, biochemical, TR-FRET, human UHRF1. shares compounds with MBD2 inh. AID 720530, 2013. UHRF1 binding to methylated oligonucleotide. hit rate 25% among 1,000. inhibition, % at 4.4 µM; in the data active = inhibition above about 21%;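 also: UHRF1 SRA domain binding a labeled hemimethylated CpG hairpin DNA; 0% = vehicle only and 100% = reference inhibitor with vehicle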
MBD2 DBD conf: inhibitors of MBD2 binding to methylated DNA, confirmation, biochemical, TR-FRET, DNA-binding domain, human; TR-FRET MBD2-DBD binding to methylated oligonucleotide; shares compounds with MBD2 inh; hit rate 26% among 1,000; inhibition, % at 4.4 µM
IN multimer act: HIV-1 IN multimer formation enhancers, counter-screen for LEDGF/p75 integration inhibitor project, biochemical, TR-FRET | hit rate 17% among 2,000 | TR-FRET HIV-1 integrase multimerization | AID 1053131, 2014 | activation, % at 7.7 µM | shares compounds with LEDGF integ inh; in the data active = activation above about 8.9%
TR-FRET interf: TR-FRET optical interference artefacts, confirmation, artefact control for LEDGF/p75-dependent integration inhibitor project, biochemical, HIV-1 IN multimerization; AID 1053135, 2014; inhibition, % at 7.7 µM; shares compounds with LEDGF integ inh; TR-FRET optical interference counterscreen; 2,000 tested, under 10 active;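 active = inhibition above the mean over all tested compounds plus 3 SD, which no compound reached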;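 also: 0% = integrase with antibodies and DMSO and 100% = antibodies without integrase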
LEDGF integ conf: inhibitors of HIV-1 IN-LEDGF/p75 DNA integration, confirmation, biochemical, TR-FRET; shares compounds with LEDGF integ inh; TR-FRET LEDGF/p75-dependent HIV-1 integration; inhibition, % at 3.7 µM; hit rate 36% among 2,000; AID 1053136, 2014
* marks the source's active call; other numbers are inactive results; · = no result shown. An excerpt weighted towards active compounds, which were near 3.5% of everything screened. Rule as the data show it, unless noted: active = inhibition above about 14%; inactive = the rest.

SMILES | LEDGF integ inh | DNMT1 block | UHRF1 binding | PG9 Ab binder | MBD2 inh | rCAG binder | IN multimer act | TR-FRET interf | LEDGF integ conf | others
O=C(O)CC(C(=O)O)N1C(=O)/C(=C/C=C/c2ccco2)SC1=S (configuration not stated) | 89* | 79* | 100* | -3 | 109* | 34 | 37* | -185 | 94* | UHRF1 ctr MBD2=92*;MBD2 DBD conf=59*
N[C@@H](Cc1ccc(O)c(O)c1)C(=O)O | 89* | 3 | 67* | -2 | 34* | 32 | 53* | -267 | 93* | UHRF1 ctr MBD2=96*;MBD2 DBD conf=59*
N#Cc1cccc(OC[C@@H](O)CN2CCC(C(O)(c3ccccc3)c3ccccc3)CC2)c1 | 5 | · | -2 | · | -2 | -2 | · | · | ·
O=C(NCc1ccccc1C(F)(F)F)C1CCC(=O)N(C2CC2)C1 (configuration not stated) | -1 | 2 | -3 | -2 | -1 | -2 | · | · | ·
CC1CCCCN1C(=O)CNCc1ccc(F)cc1 (configuration not stated) | 0 | 1 | 0 | -1 | 37* | -3 | · | · | · | UHRF1 ctr MBD2=6;MBD2 DBD conf=2
O=C(NCCCCCCCN1CCCCCCC1)C(C1CCCCC1)C1CCCCC1 | 1 | -32 | -1 | 0 | 1 | 6 | · | · | ·
Cc1ccc([C@H]2C(C(=O)O)=CC[C@@H](c3ccc(Cl)cc3)N2S(=O)(=O)c2ccccc2C)cc1 | · | 4 | · | · | · | · | · | · | ·
O=C(NC(=S)Nc1ccc(Br)cn1)c1cccs1 | 19* | -4 | 37* | 1 | 14* | 14 | -3 | 9 | -1 | UHRF1 ctr MBD2=4;MBD2 DBD conf=0
N#Cc1cc2ccc(N3CCOCC3)cc2cc1C#N | 31* | 14 | -1 | 0 | -7 | 8 | 4 | -15 | 4
Cc1cc(C)c(C#N)c(SCC(=O)Nc2ccccc2C)n1 | 3 | 1 | -2 | -1 | -2 | -2 | · | · | ·
Cc1nc(CCNC(=O)C2CCC(=O)N(Cc3ccc(Cl)cc3)C2)sc1C (configuration not stated) | -3 | 1 | 2 | 1 | 5 | -4 | · | · | ·
O=C(Nc1ccc(F)c(C(F)(F)F)c1)Nc1nnc(-c2ccncc2)s1 | -6 | · | 6 | · | 15* | · | · | · | · | UHRF1 ctr MBD2=6;MBD2 DBD conf=10
CCCCCCSc1ccc([C@H]2N[C@@](CC(C)C)(C(=O)OC)[C@H]3C(=O)N(CC)C(=O)[C@@H]23)cc1 | 3 | 3 | 7 | -1 | 2 | 1 | · | · | ·
O=C1OC(c2ccc(Cl)cc2)=N/C1=C\C=C\c1ccco1 | 36* | 34 | 40* | -2 | 14* | 11 | -1 | 4 | -1 | UHRF1 ctr MBD2=11;MBD2 DBD conf=0
Cc1ccc(NC(=O)Cn2c(O)c(N=NC(=O)c3cc4ccccc4cc3O)c3ccccc32)cc1 | 2 | 10 | -2 | -2 | 0 | 8 | · | · | ·
O=C(Nc1cc(Cl)ccc1-n1cncn1)c1ccc(Br)o1 | -1 | 2 | 0 | -1 | -4 | 3 | · | · | ·
O=C(COC(=O)c1ccc(Br)o1)Nc1nc2ccccc2s1 | -1 | -2 | -3 | -2 | 0 | 8 | · | · | ·
CC(C)N(C(=O)[C@H]1C[C@H](CC(=O)NCC23CC4CC(CC(C4)C2)C3)C(=O)N2CCc3c([nH]c4cc(CCC(=O)N(C)C)ccc34)[C@]12C)C(C)C | -3 | -13 | 3 | -1 | 2 | 4 | · | · | ·
Cc1c(N)cc(N)cc1C(=O)O | 74* | -4 | 73* | -2 | 26* | -42 | 6 | -30 | 1 | UHRF1 ctr MBD2=1;MBD2 DBD conf=-2
CCN(CC)Cc1cc(O)c(CN(CC)CC)cc1O | 64* | 9 | 52* | -2 | 17* | 17 | 4 | -22 | 57* | UHRF1 ctr MBD2=3;MBD2 DBD conf=-1
CC(=O)Nc1ccc(Oc2cnccn2)cc1 | 29* | 7 | -2 | -2 | 1 | -1 | -3 | 17 | 3
O=c1cc2c(=O)oc3cc(O)c(O)oc3c2c(O)c1O | 89* | 33 | 97* | -36 | 95* | 19 | 80* | -286 | 91* | UHRF1 ctr MBD2=92*;MBD2 DBD conf=109*
COC(=O)CCCC1=CC2=CC(=O)C(C)(OC(=O)c3cccs3)C(=O)C2=CN1Cc1ccccc1 (configuration not stated) | 1 | -16 | -3 | 1 | -7 | 8 | · | · | ·
Cc1ccccc1NC(=O)N(C)[C@H]1C[C@H]2c3[nH]c4c(-c5ccccc5)cccc4c3CCN2C[C@H]1[C@H](C)O | -2 | · | -2 | · | -5 | 12 | · | · | ·
O=C(NCC1CCCCC1)c1cc2ccccc2cc1O | 2 | 0 | -1 | 0 | -4 | 9 | · | · | ·
O=C1c2nc3cc(-c4ccco4)[nH]n3c(=O)c2CN1C1CCCCC1 | 18* | 19 | 13 | -3 | -5 | 25 | 1 | -6 | 5
CC(C)C[C@@H](CN)NC(=O)c1nc[nH]c1C(=O)N[C@@H](C)C(=O)CNC[C@H](C)NC(=O)c1nc[nH]c1C(=O)N[C@@H](CC(=O)O)C(=O)O | -2 | 8 | 15 | 0 | 7 | 0 | · | · | ·
CCOc1ccc(/C=N/NC(=O)c2cc(-c3ccco3)nc3ccccc23)cc1 | 1 | -10 | -6 | -3 | 0 | 11 | · | · | ·
O=C(CC[C@H]1O[C@@H](n2ccc(=O)[nH]c2=O)[C@H](O)[C@@H]1O)N[C@H](Cc1ccccc1)C(=O)NCc1cccs1 | 4 | 1 | -2 | -1 | -2 | 3 | · | · | ·

Screens from PubChem.
